Results filed as inconclusive are left out. Values without a mark were called inactive. Activity calls are given as the source filed them. Calls come from the whole dose curve; as a rule, active = well fitted cell-killing curve with a large enough effect; inconclusive = small, poorly fitted or top-dose-only effect, or effect the other way; inactive = no such curve, though single readings can be large or run the other way.
Assay: qHTS assay to identify small molecule inhibitors of chordoma cells - UCH-1 (AID 1259355); note: nearly all actives have a fitted effect of over 55% in size
Settings: UCH-1 chordoma viability, CellTiter-Glo, 48 h, combination; series mostly up to 46.1 µM; activity, negative = inhibition: at the top concentration
Description: NIH Chemical Genomics Center [NCGC]
Chordoma is a rare and slow growing tumor that can occur anywhere along the spine, from the base of the skull to the tailbone. Current treatment options for chordoma is surgery and radiation therapy for those who are not candidates for surgery. But chordomas tend to return in the same location or surrounding areas of the original tumor after surgery and/or radiation. Chemotherapy can slow down the progression of the tumor. As chordoma is slow growing, the general cytotoxic agents that kill fast growing cells are ineffective, and some patients have been reported to respond to molecularly targeted drugs.
NCATS Pharmaceutical Collection (NPC) containing approximately 3000 clinically approved and investigational drugs were used to screen at 15 concentrations in a chordoma cell lines, UCH-1, to identify small molecule compounds that can inhibit chordoma cell growth.
NCGC Assay Protocol Summary:
Human chordoma cell line UCH-1 was dispensed at 800 per well in 4uL of culture medium into white solid bottom 1536-well plates (Corning Life Sciences, Corning, NY) using a Multidrop Combi (Thermo Scientific, Waltham, MA) dispenser. The assay plates were incubated at 37 C and 5% CO2 for an overnight, and then 23nL of compounds dissolved in DMSO and positive control were transferred using a Pintool station (Wako, San Diego, CA). Compound treatment was followed by the addition of 1uL of the combination compounds (1uM Auranofin, 500nM each of Camptothecin, Doxorubicin, Rubitecan, and Topotecan) and assay medium to each well of the assay plates using Flying Reagent Dispenser (FRD, Aurora Discovery, San Diego, CA). The assay plates were incubated at 37 C and 5% CO2 for 48hr. Then 5uL of CellTiter-Glo reagent (Promega Corporation, Madison, WI) was added to each well of the assay plates using FRD. After 30min incubation at room temperature, the luminescence signal was quantified using a ViewLux plate reader (PerkinElmer, Shelton, CT).
% is set by controls: 0 for no effect and ±100 for the full control effect; potency is the fitted concentration of half-maximal effect.

| SMILES | activity, negative = inhibition | Potency |
| --- | --- | --- |
| COCC(C)N(C(=O)CCl)c1c(C)csc1C (stereo not given) | -6.08% [at 46.1 µM, with auranofin plus four topoisomerase inhibitors] |  |
| CCCC(C)(COC(N)=O)COC(=O)NC1CC1 (stereo not given) | -3.06% |  |
| O=c1[nH]c(=O)n(Cl)c(=O)n1Cl | 3.48% [at 46.1 µM, with auranofin plus four topoisomerase inhibitors] |  |
| O=C1CN=C(c2ccccc2)c2cc(Cl)ccc2N1CC1CC1 | -10.8% |  |
| C[C@H]1CCC[C@H](O)CCCCCc2cc(O)cc(O)c2C(=O)O1 | -11% |  |
| CN1[C@H]2CC[C@@H]1[C@@H](C(=O)O)[C@@H](OC(=O)c1ccccc1)C2 | -3.75% |  |
| Oc1cc(Cl)c(Cl)cc1Cl | -6.57% |  |
| C[C@]12CCC(=O)C=C1C=C[C@@H]1[C@@H]2CC[C@@]2(C)[C@H]1CC[C@@]2(O)CCC(=O)O | -4.44% [at 20.6 µM, with auranofin plus four topoisomerase inhibitors] |  |
| CC(N)Cc1ccc(O)cc1 (stereo not given) | -16% |  |
| CC(=O)[C@H]1CC[C@H]2[C@@H]3CC[C@@H]4C[C@H](O)CC[C@]4(C)[C@H]3CC[C@]12C | -7.54% |  |
| O=C(C[C@@H]1NCCC[C@H]1O)Cn1cnc2cc(Br)c(Cl)cc2c1=O | 1.85% |  |
| ClC1C(Cl)C(Cl)C(Cl)C(Cl)C1Cl (stereo not given) | -14% |  |
| Clc1ccccc1Cl | -26.2% [at 46.1 µM, with auranofin plus four topoisomerase inhibitors] |  |
| CC(C)CCC(=O)O[C@H]1CC[C@H]2[C@@H]3CCC4=CC(=O)CC[C@]4(C)[C@H]3CC[C@]12C | -8.15% |  |
| O=C(NCNC(=O)NC1C(=O)NC(=O)N1CO)NC1C(=O)NC(=O)N1CO (stereo not given) | -1.77% |  |
| CCCCCCCCOC(=O)c1ccccc1C(=O)OCCCCCCCC | 3.81% |  |
| C[C@]12CC[C@H](O)C[C@H]1CC[C@@H]1[C@@H]2CC[C@]2(C)[C@@H](c3ccc(=O)oc3)C[C@H]3O[C@]132 |  | 6.31 µM [with auranofin plus four topoisomerase inhibitors] (active) |
| O[C@H]1[C@H]2[C@H](O)CCCN2C[C@H]1O | -9.13% |  |
| CCCCNCC(O)c1ccc(O)cc1 (stereo not given) | -14.1% |  |
| CC(=O)O[C@H]1CC[C@@]2(C)C(=CC[C@@H]3[C@@H]2CC[C@]2(C)C(=O)CC[C@@H]32)C1 | -5.9% [at 20.6 µM] |  |

| SMILES | activity, negative = inhibition | Potency |
| --- | --- | --- |
| NCC(O)c1cccc(O)c1 (stereo not given) | -12% [at 46.1 µM, with auranofin plus four topoisomerase inhibitors] |  |
| O=[N+]([O-])c1ccc(F)c([N+](=O)[O-])c1 | -27.4% |  |
| CN1[C@@H]2CC[C@H]1CC(OC1c3ccccc3CCc3ccccc31)C2 (stereo not given in full) | -4.78% [at 20.6 µM] |  |
| CCNCC(O)c1cccc(O)c1 (stereo not given) | -47.9% [at 20.6 µM, with auranofin plus four topoisomerase inhibitors] |  |
| CN1CCCC(=C(c2cccs2)c2cccs2)C1 | 13.1% |  |
| C[C@]12C=CC(=O)C=C1CC[C@@H]1[C@@H]2CC[C@]2(C)OC(=O)CC[C@@H]12 | -20.9% |  |
| O=[N+]([O-])c1cc(I)c(O)c(I)c1 | 1.14% |  |
| CCCC(=O)OC(C(Cl)(Cl)Cl)P(=O)(OC)OC (stereo not given) | -31.1% |  |
| [H+].[H+].[Hg+2].[O-]B([O-])[O-].[c-]1ccccc1 |  | 8.91 µM (active) |
| CC1(C)S[C@@H]2[C@H](N)C(=O)N2[C@H]1C(=O)O | -14.2% [at 20.6 µM, with auranofin plus four topoisomerase inhibitors] |  |
| O=P(O)(O)C(Cl)(Cl)P(=O)(O)O | -20.1% |  |
| CCN(CC)CCO[C@H]1CC[C@@]2(C)C(=CC[C@@H]3[C@@H]2CC[C@]2(C)C(=O)CC[C@@H]32)C1 | -3.64% [at 46.1 µM, with auranofin plus four topoisomerase inhibitors] |  |
| [N-]=[N+]=CC(=O)OCC(N)C(=O)O (stereo not given) | 9.78% [at 46.1 µM, with auranofin plus four topoisomerase inhibitors] |  |
| C#CCN1CC(=O)N(COC(=O)C2C(C=C(C)C)C2(C)C)C1=O (stereo not given) | -22.7% [at 46.1 µM, with auranofin plus four topoisomerase inhibitors] |  |
| CCC(N)Cc1c[nH]c2ccccc12 (stereo not given) | -10.4% |  |
| C=CC[C@]1(O)CC[C@H]2[C@@H]3CCC4=CCCC[C@@H]4[C@H]3CC[C@@]21C | -17.5% |  |
| Cn1sc(Cl)cc1=O | -15% |  |
| OC(c1ccccc1)(c1ccccc1)C1CN2CCC1CC2 (stereo not given) | -14.9% [at 46.1 µM, with auranofin plus four topoisomerase inhibitors] |  |
| C[C@]12C[C@H]3S[C@H]3C[C@@H]1CC[C@@H]1[C@@H]2CC[C@]2(C)[C@@H](O)CC[C@@H]12 | -19% [at 20.6 µM] |  |
| O=c1[nH]cc(N(CCCl)CCCl)c(=O)[nH]1 | -10.7% |  |
